Laboratory results reported in PubChem BioAssay AID1159580 (chemical genetic matrix, 2015).
Several values for one entry are separate records, joined by “and”; a condition that tells them apart may be missing. Equal values may be shown once. In all, about 5,500 compounds went through this assay and about 2,000 (36%) were called active. Inconclusive results (about 18%) are left out. No stated cut-off is given here; in the data, active means normalized growth mostly below about 0.91 (no sharp cut-off); inconclusive means no clear call, values can overlap the other calls; inactive means mostly above about 0.92. This is one part of the list.

Assay: chemical genetic growth profiling, strain panel (AID 1159580);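 further: tested at 20 µM; growth read once vehicle control cultures reached saturation at 30 °C; 1 = growth at the plate median or of vehicle wells; lower values mean less growth of the strain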
Conditions: S. cerevisiae deletion strains, growth OD
[1] = locus YHR030C, strain SLT2, hits give low values
[2] = locus YHR079C, strain IRE1, hits give low values
[3] = locus YJL095W, strain BCK1, hits give low values
[4] = locus YJR066W, strain TOR1, hits give low values
[5] = locus YLR113W, strain HOG1, hits give low values
[6] = locus YNL183C, strain NPR1, hits give low values
[7] = locus YOR231W, strain MKK1, hits give low values
[8] = locus YPL256C, strain CLN2, hits give low values

Measured: normalized growth

COc1cc(O)c(C(C)=O)c(OC)c1
inactive: locus YAL013W, strain DEP1, hits give low values 1.02 | locus YAL021C, strain ccr4, hits give low values 1.01 | locus YAL026C, strain drs2, hits give low values 0.968 | locus YAL030W, strain snc1, hits give low values 1 | locus YBL061C, strain skt5, hits give low values 0.992 | locus YBR009C, strain hhf1, hits give low values 0.957 | locus YBR021W, strain FUR4, hits give low values 1.02 | locus YBR023C, strain chs3, hits give low values 0.995 | locus YBR171W, strain sec66, hits give low values 0.993 | locus YBR229C, strain ROT2, hits give low values 1.01 | locus YBR231C, strain swc5, hits give low values 0.994 | locus YBR279W, strain paf1, hits give low values 1 | locus YCL011C, strain gbp2, hits give low values 0.99 | locus YCL016C, strain dcc1, hits give low values 1.01 | locus YCL029C, strain bik1, hits give low values 1.01 | locus YCL061C, strain MRC1, hits give low values 0.965 | locus YCL069W, strain vba3, hits give low values 1 | locus YCR088W, strain abp1, hits give low values 0.993 | locus YDL005C, strain med2, hits give low values 1.03 | locus YDL035C, strain GPR1, hits give low values 1.04 | locus YDL040C, strain nat1, hits give low values 0.999 | locus YDL074C, strain BRE1, hits give low values 1.04 | locus YDL101C, strain DUN1, hits give low values 1.01 | locus YDL134C, strain PPH21, hits give low values 0.999 | locus YDL185W, strain tfp1, hits give low values 0.992 | locus YDL192W, strain arf1, hits give low values 1.01 | locus YDR001C, strain nth1, hits give low values 0.996 | locus YDR069C, strain doa4, hits give low values 1.03 | locus YDR101C, strain arx1, hits give low values 1 | locus YDR137W, strain rgp1, hits give low values 1.03 | locus YDR150W, strain NUM1, hits give low values 0.982 | locus YDR159W, strain sac3, hits give low values 0.936 | locus YDR162C, strain NBP2, hits give low values 1.05 | locus YDR297W, strain sur2, hits give low values 1.01 | locus YDR318W, strain mcm21, hits give low values 1 | locus YDR334W, strain swr1, hits give low values 1 | locus YDR335W, strain msn5, hits give low values 1.01 | locus YDR388W, hits give low values 1 | locus YDR392W, strain spt3, hits give low values 0.842 | locus YDR502C, strain sam2, hits give low values 0.983 | locus YEL003W, strain gim4, hits give low values 0.984 | locus YEL037C, strain rad23, hits give low values 0.998 | locus YEL061C, strain CIN8 (second series), hits give low values 1 | locus YEL061C, strain CIN8, hits give low values 1.01 | locus YER015W, strain faa2, hits give low values 1.01 | locus YER016W, strain bim1, hits give low values 1 | locus YER110C, hits give low values 0.982 | locus YER111C, strain swi4, hits give low values 1 | locus YER155C, strain BEM2, hits give low values 1.01 | locus YER167W, strain BCK2, hits give low values 1.01 | locus YFR010W, strain ubp6, hits give low values 0.999 | locus YGL078C, strain dbp3, hits give low values 0.991 | locus YGL086W, strain mad1, hits give low values 0.988 | locus YGL167C, strain pmr1, hits give low values 1.01 | locus YGL173C, strain kem1, hits give low values 0.988 | locus YGL227W, strain vid30, hits give low values 0.997 | locus YGL240W, strain doc1, hits give low values 0.916 | locus YGL248W, strain PDE1, hits give low values 0.996 | locus YGL253W, strain hxk2, hits give low values 0.984 | locus YGR078C, strain PAC10, hits give low values 0.989 | locus YGR135W, strain pre9, hits give low values 0.957 | locus YGR252W, strain gcn5, hits give low values 0.921 | locus YHR013C, strain ard1, hits give low values 1.01 | locus YHR027C, strain rpn1, hits give low values 1.01 | [1] 1.01 and 0.966 | locus YHR079C, strain IRE1 (second series), hits give low values 1 | [2] 0.965 | locus YHR094C, strain hxt1, hits give low values 0.993 | locus YHR129C, strain ARP1, hits give low values 1.02 | locus YHR142W, strain chs7, hits give low values 0.929 | locus YHR200W, strain rpn10, hits give low values 0.98 | locus YIL066C, strain RNR3, hits give low values 1.02 | locus YIL073C, strain SPO22, hits give low values 0.967 | locus YIL125W, strain kgd1, hits give low values 1 | locus YIR030C, strain dcg1, hits give low values 0.997 | locus YJL092W, strain hpr5, hits give low values 0.992 | locus YJL095W, strain BCK1 (second series), hits give low values 0.996 | [3] 1.02 and 0.967 | locus YJL115W, strain asf1, hits give low values 1.01 | locus YJL129C, strain trk1, hits give low values 0.995 | locus YJL134W, strain LCB3, hits give low values 1 | locus YJL154C, strain vps35, hits give low values 1.01 | locus YJL164C, strain tpk1, hits give low values 0.976 | locus YJL166W, strain qcr8, hits give low values 0.978 | locus YJL168C, strain set2, hits give low values 0.993 | locus YJL187C, strain SWE1 (second series), hits give low values 1.01 | locus YJL187C, strain SWE1, hits give low values 1 | [4] 0.89 | locus YKL009W, strain mrt4, hits give low values 1.02 | locus YKL068W, hits give low values 0.99 | locus YKL085W, strain MDH1 (second series), hits give low values 1.01 | locus YKL085W, strain MDH1, hits give low values 1.01 | locus YKL160W, strain elf1, hits give low values 0.986 | locus YKL190W, strain CNB1, hits give low values 1.01 | locus YKR001C, strain vps1, hits give low values 0.998 | locus YKR026C, strain gcn3, hits give low values 0.994 | locus YKR091W, strain srl3, hits give low values 0.998 | locus YLL001W, strain dnm1, hits give low values 0.992 | locus YLL026W, hits give low values 0.992 | locus YLL041C, strain sdh2, hits give low values 0.998 | locus YLR027C, strain aat2, hits give low values 0.987 | locus YLR039C, strain RIC1, hits give low values 1.1 | locus YLR058C, strain SHM2, hits give low values 1.02 | locus YLR102C, strain apc9, hits give low values 0.992 | [5] 0.955 | locus YLR221C, strain rsa3, hits give low values 0.971 | locus YLR258W, strain gsy2, hits give low values 0.982 | locus YLR262C, strain YPT6 (second series), hits give low values 1.01 | locus YLR262C, strain YPT6, hits give low values 1.15 | locus YLR268W, strain sec22, hits give low values 1.01 | locus YLR320W, strain mms22, hits give low values 0.972 | locus YLR330W, strain CHS5, hits give low values 1.01 | locus YLR342W, strain FKS1, hits give low values 1.01 | locus YLR357W, strain rsc2, hits give low values 1.01 | locus YLR370C, strain arc18, hits give low values 1 | locus YLR371W, strain rom2, hits give low values 0.975 | locus YLR384C, strain iki3, hits give low values 1.01 | locus YLR418C, strain cdc73, hits give low values 0.998 | locus YML016C, strain PPZ1, hits give low values 1 | locus YML032C, strain rad52, hits give low values 1.01 | locus YML120C, strain ndi1, hits give low values 0.99 | locus YML124C, strain tub3, hits give low values 0.988 | locus YMR058W, strain fet3, hits give low values 0.972 | locus YMR078C, strain ctf18, hits give low values 0.98 | locus YMR125W, strain sto1, hits give low values 1.06 | locus YMR129W, hits give low values 1.01 | locus YMR205C, strain PFK2, hits give low values 1 | locus YMR223W, strain ubp8, hits give low values 0.989 | locus YMR231W, strain pep5, hits give low values 1.02 | locus YMR307W, strain GAS1, hits give low values 1.02 | locus YNL067W, strain RPL9B, hits give low values 1 | locus YNL071W, strain lat1, hits give low values 0.985 | locus YNL128W, strain TEP1, hits give low values 1.03 | locus YNL153C, strain GIM3, hits give low values 1.02 | [6] 0.918 | locus YNL209W, strain ssb2, hits give low values 1 | locus YNL233W, strain BNI4, hits give low values 1.03 | locus YNL248C, strain rpa49, hits give low values 0.969 | locus YNL250W, strain rad50, hits give low values 0.99 | locus YNL271C, strain bni1, hits give low values 0.985 | locus YNL298W, strain CLA4, hits give low values 1 | locus YNL307C, strain MCK1, hits give low values 0.978 | locus YNL322C, strain KRE1 (second series), hits give low values 1.01 | locus YNR049C, strain mso1, hits give low values 1.01 | locus YNR052C, strain pop2, hits give low values 0.988 | locus YOL006C, strain TOP1, hits give low values 1.06 | locus YOL012C, strain htz1 0.925 | locus YOL147C, strain pex11, hits give low values 1 | locus YOR001W, strain rrp6, hits give low values 0.959 | locus YOR061W, strain CKA2, hits give low values 1.03 | locus YOR069W, strain VPS5, hits give low values 1 | locus YOR070C, strain gyp1, hits give low values 0.998 | locus YOR080W, strain dia2, hits give low values 1.01 | locus YOR083W, strain WHI5, hits give low values 0.965 | locus YOR106W, strain vam3, hits give low values 0.972 | locus YOR136W, strain idh2, hits give low values 1 | locus YOR144C, strain elg1, hits give low values 0.999 | locus YOR184W, strain ser1, hits give low values 1.03 | [7] 0.956 | locus YOR265W, strain rbl2, hits give low values 0.989 | locus YOR270C, strain vph1, hits give low values 0.915 | locus YOR290C, strain snf2, hits give low values 0.95 | locus YOR316C, strain cot1, hits give low values 0.995 | locus YPL051W, strain arl3, hits give low values 0.966 | locus YPL078C, strain atp4, hits give low values 0.954 | locus YPL106C, strain sse1, hits give low values 0.982 | locus YPL240C, strain hsp82, hits give low values 1 | [8] 0.978 | locus YPR119W, strain clb2, hits give low values 0.988 | locus YPR141C, strain kar3, hits give low values 0.993 | locus YPR163C, strain tif3, hits give low values 0.986 | locus YPR167C, strain met16, hits give low values 0.991 | strain wtn01, hits give low values 0.991
active: locus YDR195W, strain ref2 1.16 [resistant] | locus YER155C, strain BEM2 (second series), hits give low values 0.8

COc1cc(O)c(C(C)=O)c(O)c1
inactive: [1] 1.05 | [2] 1.03 | [3] 0.989 | [4] 0.979 | [5] 0.935 | [6] 0.925 | [7] 1.04 | [8] 0.992
